Data reported in PubChem BioAssay (NCI).
The panel holds about 83,000 compounds, 20% with a hit somewhere; the sample as a whole holds those more often.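 Note: values are percent growth. 100 is the growth of untreated cells, values between 100 and 0 indicate rising inhibition; between -100 and 0 indicates cell death.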 A number with no mark means an inactive call. Calls of active or inactive are those of the source. The calls were made as follows: active = growth percent below 10; inactive = the rest.

Columns and labels:
Assay in all cases: NCI-60 one-dose screen, 48 h (100 = growth as untreated, 0 = no growth, -100 = all killed)
Conditions in all cases: 10 µM unless noted
DU-145 prostate = system: DU-145 prostate
K-562 leukemia = system: K-562 leukemia
MALME-3M melanoma = system: MALME-3M melanoma
MDA-MB-231 breast = system: MDA-MB-231 breast
RXF 393 renal = system: RXF 393 renal
SF-268 CNS = system: SF-268 CNS
SF-295 CNS = system: SF-295 CNS
SF-539 CNS = system: SF-539 CNS
UACC-257 melanoma = system: UACC-257 melanoma
M14 melanoma = system: M14 melanoma
HCT-15 colon = system: HCT-15 colon
HT29 colon = system: HT29 colon
SNB-75 CNS = system: SNB-75 CNS
SNB-19 CNS = system: SNB-19 CNS
U251 CNS = system: U251 CNS
SK-MEL-5 melanoma = system: SK-MEL-5 melanoma
UACC-62 melanoma = system: UACC-62 melanoma
LOX IMVI melanoma = system: LOX IMVI melanoma
SK-MEL-28 melanoma = system: SK-MEL-28 melanoma
PC-3 prostate = system: PC-3 prostate

| SMILES | growth (DU-145 prostate) [%] | growth (K-562 leukemia) | growth (MALME-3M melanoma) | growth (MDA-MB-231 breast) | growth (RXF 393 renal) | growth (SF-268 CNS) [%] | growth (SF-295 CNS) | growth (SF-539 CNS) | growth (UACC-257 melanoma) | growth (M14 melanoma) | growth (HCT-15 colon) | growth (HT29 colon) | growth (SNB-75 CNS) [%] | growth (SNB-19 CNS) [%] | growth (U251 CNS) | growth (SK-MEL-5 melanoma) | growth (UACC-62 melanoma) [%] | growth (LOX IMVI melanoma) | growth (SK-MEL-28 melanoma) | growth (PC-3 prostate) [%] |
| --- | --- | --- | --- | --- | --- | --- | --- | --- | --- | --- | --- | --- | --- | --- | --- | --- | --- | --- | --- | --- |
| COc1ccc2c(-c3ccc(F)cc3)c(C#N)c(=NC(C)=O)oc2c1 | 49.6 | 8% (active) | 53.7% | 54.7% | 36% | 52.7 | 37.9% | 28.4% | 72% | 19.8% | 25.8% | 95.6% | 34 | 33.7 | 39.5% | 24.7% | 32.1 | 41.9% | 69.7% | – |
| O=C1COc2ccccc2C(=O)N1CCCCN1CCCCC1 | 93.7 | 50% | 93.8% | 109% | 118% | 100 | 93.9% | 102% | 102% | 91.9% | 91.3% | 73.6% | 99.5 | 99.4 | 88.9% | 99.1% | 91.6 | 90.7% | 95.6% | – |
| COc1ccc(-c2nn(-c3ccc(NC(=O)c4cc(Cl)cc(Cl)c4)cc3)cc2-c2ccncc2)cc1Cl | 76.6 | 12% | 89.9% | 25.1% | -66.8% (active) | 63.5 | -28.5% (active) | 47.8% | 85% | 42.9% | 21.7% | 8.22% (active) | 72.4 | 82.8 | 39.2% | 54.8% | – | 22.9% | 75.1% | 47.9 |
| COc1cc(-c2nc3sc(C)cn3c2/C=C2\C(=O)Nc3ccccc32)c(Br)c(OC)c1OC | 46.9 | 9.97% (active) | 26.3% | 79.4% | 13.4% | 54.1 | 21.8% | 11.8% | 79.4% | 22.2% | 52.9% | 9.62% (active) | 18.2 | 40.4 | 52.1% | 10.4% | – | 41.3% | 69.5% | 26.5 |
| CCN(CC)CC(=O)Nc1c(C)cccc1C | 121 | 99.8% | 93.3% | 108% | 102% | 108 | 89.8% | 104% | 108% | 100% | 98.1% | 111% | 95.5 | 106 | 106% | 93.2% | – | 100% | 110% | 100 |
| CCCCOc1nc2ccc(Cl)cc2cc1/C=C/C(=O)/C=C/c1ccc(Cl)cc1 | 84.7 | 57% | 104% | 86.5% | 41.6% | 81 | 79.5% | 100% | 84% | 18% | 81.9% | 25.2% | 86.4 | 93.9 | 35.3% | 49.4% | – | 24.1% | 81.9% | 57.5 |
| COC(=O)c1oc2c(C(C)=O)c(OCCN3CCCCC3)ccc2c1C | 117 | 89.4% | 40.9% | 87.2% | 124% | 95.4 | 99.4% | 116% | 112% | 111% | 110% | 133% | 226 | 125 | 105% | 102% | 122 | 96.5% | 133% | – |
| COc1cccc(/C=N/C(=S)NC2(C)C3CCC(C3)C2(C)C)c1O (configuration not stated) | 105 | 79.4% | 89.8% | 96.2% | 99% | 94.7 | 86.1% | 95.3% | 87% | 64.8% | 32.5% | 101% | 90.8 | 82.9 | 48.7% | 88.6% | – | 70.8% | 102% | 65.9 |
| CC/C(=C(\CC)c1ccc(OCCN(CC)CC)cc1)c1ccc(OCCN(CC)CC)cc1 | 73.9 | 12.7% | -42.8% (active) | 5.07% (active) | -4.27% (active) | 55.2 | -13.9% (active) | -35% (active) | -51.8% (active) | -0.0375% (active) | 6.7% (active) | -0.437% (active) | 39.1 | 62.5 | 24.6% | -96.4% (active) | 10.9 | -5.77% (active) | -40.5% (active) | – |
| N#Cc1c(N)nc2c(c1N)C(c1ccc(Cl)cc1)C1=C(CCCC1=O)N2c1sc2c(c1C#N)CCCC2 (configuration not stated) | 99.7 | 74.2% | 90.7% | 75.4% | 60.6% | 89.5 | 101% | 96% | 92.6% | 90.3% | 102% | 81.2% | 91.4 | 92.4 | 99.7% | 98.6% | 88.3 | 81.5% | 96.6% | – |
| N#Cc1c(N)nc(Cl)c(C#N)c1C(=O)c1ccccc1 | 52.1 | 5.81% (active) | 42.3% | 26.3% | -2.56% (active) | 38.6 | 56.1% | 15.2% | 69.4% | 35% | 18.4% | 18.3% | 50 | 31.2 | 30.1% | 23.1% | 36.3 | 12% | – | – |
| O=C(Nc1ccc(-n2cc(-c3ccncc3)c(-c3ccc(O)c(Cl)c3)n2)cc1)Nc1cc(C(F)(F)F)cc(C(F)(F)F)c1 | 80.6 | 57.6% | 92.1% | 78.3% | 27% | 70.8 | 19.6% | 62.4% | 90.3% | 55.6% | 61.1% | 97.2% | 72.2 | 47.6 | 37.7% | 54% | 64.1 | 51.4% | 76.8% | – |
| O=C(Nc1ccc(-n2ccc3c(NC(=O)c4ccccc4)nccc32)cc1)c1ccc(Cl)c(C(F)(F)F)c1 | 23.6 | -31.6% (active) | 57.9% | 55.8% | 18.4% | 28.7 | 25.3% | 24.1% | 58.8% | 31.5% | -32.9% (active) | -3.9% (active) | 60.3 | 44.6 | -51.6% (active) | 27.1% | – | -28.8% (active) | 54.6% | 42 |
| C=C1C(=O)O[C@H]2[C@H]1CC/C(C(=O)Nc1ccc(OC)c(C(N)=O)c1O)=C\CC[C@@]1(C)O[C@@H]21 | 36.3 | 22.9% | 21% | 58.4% | 3.02% (active) | 86.3 | 94.9% | 60.5% | 51.1% | 55.8% | 45.8% | 36% | 88.5 | 90.4 | – | 86.7% | 67.5 | 77.1% | 52.9% | 95.3 |
| CCN(CC)CCNC(=O)c1c(C)[nH]c(/C=C2\C(=O)Nc3cc(NC(=O)NC(=O)c4ccc(OC)cc4F)ccc32)c1C | 97.3 | 10.9% | 108% | 77.8% | 66.4% | 102 | 117% | 94.7% | 111% | 105% | 72.7% | 31.7% | 94 | 92.4 | 92.8% | 85.3% | 104 | 97% | 99.7% | – |
| O=C(NCCNc1nccc(-c2c(-c3cccc(O)c3)nc3sccn23)n1)c1cc(N2CCOCC2)cc(C(F)(F)F)c1 | 110 | 70.7% | 3.04% (active) | 74.1% | 77.8% | 102 | 84.4% | 101% | 16.7% | 22.4% | 92% | 49.2% | 83.2 | 125 | – | 58.4% | – | 52.3% | 44.4% | 78.2 |
